Some test systems named below: DU-145 prostate; K-562 leukemia; MALME-3M melanoma; MDA-MB-231 breast; RXF 393 renal; SF-268 CNS; SF-295 CNS; SF-539 CNS; UACC-257 melanoma; M14 melanoma.
What all share (experiment): NCI-60 one-dose screen, 48 h (100 = growth as untreated, 0 = no growth, -100 = all killed)
Common to all, as to settings: 10 µM unless noted

This is part of a sample that, as a whole, favours compounds with a hit. Of some 83,000 tested, about 20% had one in any assay.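 Cells were grown in 96-well plates and exposed to the test compound at a single concentration for 48 hours; results are reported as percent growth, with values below 10 considered active.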 Unmarked numbers belong to inactive results. Active and inactive are the calls of the source.

Data on 14 molecules can be found in PubChem BioAssay (NCI).

With `COc1nc2c(cc1S(=O)(=O)c1ccccc1)CCc1c-2cnn1Cc1ccccc1`, the growth in the assay on DU-145 prostate is 83.5%; in the assay on K-562 leukemia, 38%; with MALME-3M melanoma, 91.3%; in the assay with MDA-MB-231 breast, 59.1%; in the assay on RXF 393 renal it was 38.8%; in the assay with SF-268 CNS it was 82.2%. Further, the growth was 42% with SF-295 CNS, 73.7% in the assay on SF-539 CNS, 48.3% with UACC-257 melanoma and 75.9% in the assay with M14 melanoma.
For `C=CC[N+]1(CC)CCN=C1CCCCCCCCCCCCCCCCC` (stereo not given), the growth in the assay with DU-145 prostate is -100% (active); in the assay on K-562 leukemia, -66.9% (active); in the assay with MALME-3M melanoma, -46.4% (active); in the assay with MDA-MB-231 breast, -89.7% (active); in the assay on RXF 393 renal, -90.3% (active); in the assay with SF-268 CNS it was -83.4% (active). The growth with SF-295 CNS was -31.4% (active); in the assay on SF-539 CNS, -98.2% (active); with UACC-257 melanoma, -91.3% (active); in the assay on M14 melanoma it was -99.8% (active).
For `C=C1CC2(OC1=O)C(=O)Nc1ccccc12` (stereo not given), the growth was 43% with DU-145 prostate; 21.8% with K-562 leukemia; 12.4% in the assay on MALME-3M melanoma; 65.6% in the assay on MDA-MB-231 breast; -13.3% (active) in the assay on RXF 393 renal; 98% in the assay on SF-268 CNS. Also, the growth is 96% in the assay with SF-295 CNS, 47.3% in the assay on SF-539 CNS, 71.9% in the assay on UACC-257 melanoma and 59.1% in the assay with M14 melanoma.
Consider `CCN(CC)CCCC(C)NCCCNc1cccc2cccnc12` (stereo not given), for which the growth in the assay with DU-145 prostate was 106%; in the assay on K-562 leukemia it was 97.5%; in the assay on MALME-3M melanoma, 88.1%; in the assay on MDA-MB-231 breast, 81.4%; in the assay with RXF 393 renal, 104%; with SF-268 CNS, 86.6%. For the same molecule, the growth is 98% in the assay with SF-295 CNS, 100% in the assay on SF-539 CNS, 104% in the assay with UACC-257 melanoma and 104% in the assay on M14 melanoma.
For `COc1cc2c(=O)n(CC3CCCCC3)c3c4cc[nH]c4ncc3c2cc1OC`, the growth was 50.3% in the assay with DU-145 prostate; 5.36% (active) in the assay on K-562 leukemia; 65.9% with MALME-3M melanoma; 25.5% in the assay on MDA-MB-231 breast; -4.27% (active) in the assay on RXF 393 renal; 28.8% with SF-268 CNS. Moreover, the growth in the assay on SF-295 CNS is 42.9%; with SF-539 CNS, -7.56% (active); in the assay with UACC-257 melanoma, 84.9%; in the assay with M14 melanoma, 49.2%.
As to `CCOC(=O)c1c2ncccc2n2c(=O)n(-c3ccc(Cl)cc3)nnc12`, the growth in the assay with DU-145 prostate is 112%; in the assay on K-562 leukemia it was 77.7%; with MALME-3M melanoma, 95.7%; in the assay on MDA-MB-231 breast, 91.2%; in the assay with RXF 393 renal it was 104%; with SF-268 CNS, 72.3%. The growth is 9.85% (active) with SF-295 CNS, 47.8% with SF-539 CNS, 102% with UACC-257 melanoma and 81.1% with M14 melanoma.
Regarding `COc1ccc2c(c1)C(=O)/C(=C/c1cccc(OCC(=O)Nc3nc4c(s3)CCCC4)c1)O2`, the growth in the assay with DU-145 prostate is 32.9%; with K-562 leukemia it was -46.8% (active); in the assay on MALME-3M melanoma, -67.6% (active); in the assay on MDA-MB-231 breast, 23.5%; with RXF 393 renal, -43.8% (active); with SF-268 CNS, -26.9% (active). For the same molecule, the growth in the assay with SF-295 CNS was 52.1%; in the assay with SF-539 CNS, -83.2% (active); with UACC-257 melanoma it was -22.4% (active); in the assay with M14 melanoma, -27.4% (active).
As for `NS(=O)(=O)N(c1cc(C(F)(F)F)cc(C(F)(F)F)c1)C1CCN(Cc2ccc(F)cc2)CC1`, the growth in the assay on DU-145 prostate is 99%; with K-562 leukemia, 26.1%; in the assay on MALME-3M melanoma, 29%; in the assay on MDA-MB-231 breast, 67.7%; with RXF 393 renal it was 41.7%; in the assay on SF-268 CNS, 79.9%. The growth is 81.6% with SF-295 CNS, 83.1% in the assay on SF-539 CNS, 62.1% in the assay on UACC-257 melanoma and 46.6% in the assay with M14 melanoma.
`Nc1cc(-c2nc3sccn3c2-c2ccnc(NCCCNS(=O)(=O)c3ccc(F)cc3)n2)ccc1F`: the growth in the assay on DU-145 prostate was 58.6%; with K-562 leukemia, 26.8%; with MALME-3M melanoma it was 37.1%; in the assay on MDA-MB-231 breast it was 62.5%; with RXF 393 renal, 52.1%; in the assay with SF-268 CNS it was 62%. The growth was 67.5% with SF-295 CNS, 73.2% in the assay on SF-539 CNS, 57.9% with UACC-257 melanoma and 31% with M14 melanoma.
For `COc1ccc(-c2cc(-c3cccnc3)nc3sc4c(=O)n(-c5ccc(C)cc5)cnc4c23)cc1OC`, the growth in the assay with DU-145 prostate is 101%; in the assay with K-562 leukemia, 111%; with MALME-3M melanoma it was 102%; with MDA-MB-231 breast, 90.1%; with RXF 393 renal, 98.5%; in the assay with SF-268 CNS, 100%. Further, the growth in the assay on SF-295 CNS is 101%; in the assay with SF-539 CNS it was 89.4%; with UACC-257 melanoma, 104%; in the assay on M14 melanoma it was 99%.
Take `CC(C)n1cc2c(N)ncnc2n1`: the growth in the assay on DU-145 prostate was 128%; in the assay with K-562 leukemia it was 98.5%; in the assay with MALME-3M melanoma, 86.3%; with MDA-MB-231 breast, 109%; with RXF 393 renal it was 115%; in the assay with SF-268 CNS, 106%. The growth in the assay on SF-295 CNS was 102%; with SF-539 CNS, 105%; with UACC-257 melanoma, 121%; in the assay with M14 melanoma it was 107%.
Take `S=c1[nH]nc(CSc2ncnc3c2c(-c2ccccc2)cn3-c2ccc(Cl)cc2)o1`: the growth with DU-145 prostate is 106%; in the assay on K-562 leukemia it was 92.3%; in the assay on MALME-3M melanoma it was 98.5%; with MDA-MB-231 breast, 94.3%; in the assay with RXF 393 renal it was 125%; with SF-268 CNS, 97.5%. For the same molecule, the growth in the assay with SF-295 CNS was 102%; in the assay on SF-539 CNS it was 94.7%; with UACC-257 melanoma, 105%; in the assay on M14 melanoma, 100%.
Regarding `Nc1cccc(-c2nc3sccn3c2-c2ccnc(NCCCNS(=O)(=O)c3ccc(C(F)(F)F)cc3)n2)c1`, the growth was 13.5% in the assay on DU-145 prostate; 8.49% (active) in the assay with K-562 leukemia; -2.19% (active) in the assay on MALME-3M melanoma; 21% in the assay with MDA-MB-231 breast; 19.7% in the assay with RXF 393 renal; 14.6% with SF-268 CNS. Further, the growth in the assay with SF-295 CNS is -11.3% (active); in the assay on SF-539 CNS, 16.5%; with UACC-257 melanoma it was 18.8%; in the assay on M14 melanoma, 9.8% (active).
As for `CCOC(=S)SCc1ccc(Cl)cc1`, the growth with DU-145 prostate was 106%; in the assay with K-562 leukemia it was 110%; with MALME-3M melanoma, 107%; in the assay with MDA-MB-231 breast, 85.4%; in the assay on RXF 393 renal, 87.6%; in the assay on SF-268 CNS it was 106%. The growth is 89.4% in the assay on SF-295 CNS, 114% in the assay on SF-539 CNS, 100% in the assay with UACC-257 melanoma and 99.1% in the assay with M14 melanoma.
